HP1b binding inh – inhibitors of HP1-beta chromodomain binding to methylated histone tails; P83916; AlphaScreen HP1-beta / biotin-H3K9me3 peptide binding; Potency, µM (highest dose often 114 µM), hits mostly inhibitors; hit rate 0.56% among 390,000; further: nearly all actives have a fitted effect of over 70% in size
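AlphaScreen: HP1-beta (50 nM) preformed 30 min with biotin-H3(1-18)K9me3 peptide (50 nM) in PBS pH 7.4, 0.01% Tween-20. Compound added for 30 min at RT, then streptavidin donor/nickel chelate acceptor beads (10 ug/mL) for 30 min.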
BAZ2B inh – inhibitors of human BAZ2B bromodomain; Q9UIF8; AlphaScreen BAZ2B-H3K14Ac peptide displacement; Potency, µM (doses to about 114 µM), usual class: inhibitors; hit rate 4.4% among 360,000; further: nearly all actives have a fitted effect of over 60% in size
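BAZ2B (50 nM) with biotin-H3(5-23)K14Ac peptide (50 nM) in PBS pH 7.4, 0.01% Tween-20, preformed 30 min, then compound 30 min at room temperature; top concentration 110uM. AlphaScreen streptavidin donor/nickel chelate acceptor beads (10 ug/mL final), 20 min dark, signal read.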
JMJD2A Tudor – blocks the human JMJD2A Tudor domain. AlphaScreen JMJD2A-Tudor / H3K4me3 peptide binding. Potency, µM (doses to about 114 µM), usual class: inhibitors. hit rate 4.4% among 390,000. O75164; further: nearly all actives have a fitted effect of over 50% in size
VDR inhibitor – inhibitors of human vitamin D receptor. VDR-SRC2-3 peptide fluorescence polarization, 2 h. AID 504847. P11473. hit rate 0.93% among 400,000. Potency, µM, most hits filed as inhibitors
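Fluorescence polarization assay measuring small-molecule disruption of VDR binding to the coregulator peptide SRC2-3. Compounds were pin-transferred (23 nl) into the reagent mix and incubated 2 h at room temperature before reading.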
PLK1 PBD block – inhibitors of human PLK1 polo-box domain binding | P53350 | Plk1 PBD binding of FITC phosphopeptide, fluorescence polarization | Potency, µM, usual class: inhibitors | hit rate 2.8% among 360,000 | AID 720504; further: series mostly up to about 57 µM; nearly all actives have a fitted effect of over 65% in size
Target sequence (P53350 whole entry, looked up, the tested form may be a part): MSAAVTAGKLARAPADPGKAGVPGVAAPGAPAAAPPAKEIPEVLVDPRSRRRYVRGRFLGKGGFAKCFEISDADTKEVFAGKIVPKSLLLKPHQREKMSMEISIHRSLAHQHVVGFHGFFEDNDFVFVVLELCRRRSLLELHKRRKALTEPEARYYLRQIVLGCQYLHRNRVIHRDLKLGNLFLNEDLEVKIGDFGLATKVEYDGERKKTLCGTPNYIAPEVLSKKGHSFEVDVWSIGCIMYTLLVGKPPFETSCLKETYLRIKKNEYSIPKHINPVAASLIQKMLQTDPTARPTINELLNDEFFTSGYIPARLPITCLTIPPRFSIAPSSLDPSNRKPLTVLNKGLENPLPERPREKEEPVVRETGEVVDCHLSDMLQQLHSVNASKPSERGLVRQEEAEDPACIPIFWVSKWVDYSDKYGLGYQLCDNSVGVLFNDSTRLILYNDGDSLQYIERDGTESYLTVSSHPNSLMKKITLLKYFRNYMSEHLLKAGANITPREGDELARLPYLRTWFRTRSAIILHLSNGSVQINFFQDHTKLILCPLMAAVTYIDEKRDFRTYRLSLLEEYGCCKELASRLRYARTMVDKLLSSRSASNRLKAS
G9a block – inhibitors of human histone lysine methyltransferase G9a. hit rate 8.8% among 350,000. G9a H3K9 monomethylation, AlphaScreen, 2 h. Q96KQ7. Potency, µM (doses to about 102 µM), most hits filed as inhibitors. AID 504332; further: nearly all actives have a fitted effect of over 75% in size
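AlphaScreen detection with an anti-monomethyl H3K9 antibody quantified product after a 2 h room-temperature reaction containing 500 nM biotinylated H3K9 peptide, 20 µM SAM and 20 nM enzyme, which had been preincubated 15 min with compound.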
A number is an active result; . = inactive; ? = inconclusive; / = not tested or not shown; [ ] = another dose, or the depositor's remark. Shown are actives, neighbours in structure and some others; about 11% of the full set was active somewhere. The call rests on the fitted dose curve; in most records, active means well fitted curve in the direction sought with a large enough effect; inconclusive means small, poorly fitted or top-dose-only effect, or another doubt; inactive means no such curve, though single readings can be large; an effect the other way counts as inactive or inconclusive.

SMILES | HP1b binding inh | BAZ2B inh | JMJD2A Tudor | VDR inhibitor | PLK1 PBD block | G9a block
C=CCn1c(-c2csc3ccccc23)n[nH]c1=S | . | . | 18µM | . | . | ?
CCOC(=O)c1c(Nc2ccc(C)cc2)nnc(-c2ccccc2)c1-c1ccccc1 | . | ? | ? | . | / | 2.24µM
CCC(C(=O)NCCc1cc(OC)ccc1OC)n1nc(C)c2sc3ccccc3c2c1=O (stereo not drawn) | . | . | . | . | / | .
CC(C)CC(NC(N)=O)C(=O)Nc1ccc(Oc2ccccc2)cc1 (stereo not drawn) | . | . | . | . | . | .
C=C1C2=CC(=O)OC(c3ccoc3)[C@]2(C)CCC1[C@]1(C)C=CC(=O)C(C)(C)C1CC(=O)OC (stereo partly drawn) | / | / | / | 39.8µM | / | .[2.33 µM]
CCCCCOC(=O)CSc1ncnc2c1sc1nc(N3CCOCC3)c3c(c12)CCCC3 | . | . | . | . | / | .
CSCCC1COC(c2cccs2)=N1 (stereo not drawn) | . | / | . | . | . | 0.891µM
Cc1nc(N)sc1-c1csc(Nc2ccc(S(N)(=O)=O)cc2)n1 | . | 50.1µM | ? | ? | . | ?
Cc1ccc([N+](=O)[O-])cc1N=C1C(=O)Nc2ccccc21 | . | ? | . | 25µM | . | .
O=C1c2ccccc2C(=O)C12OC2c1cccc2ccccc12 (stereo not drawn) | . | . | . | 12.6µM | ? | 6.31µM
N#Cc1c(-c2ccc(C(F)(F)F)cc2)cc(-c2ccccc2)[nH]c1=S | . | . | . | . | 24µM | .
O=C1NC(=S)SC1=Cc1cc(Br)ccc1O | ? | / | 20µM | ? | 27µM | /
Cc1ccc(Nc2nc(-c3ccc(S(=O)(=O)N4CCOCC4)cc3)cs2)cc1Cl | . | . | . | . | . | .
Cc1cc(C)cc(Oc2coc3cc(OCC(=O)NC4CCCCC4)ccc3c2=O)c1 | . | . | . | . | / | .
Cc1ccc(C2=NNC(c3ccc(Cl)cc3)=Nc3ccccc32)o1 | ? | ? | ? | . | . | .
Cn1c(=O)c(=O)n(C)c2cc(N3CCCC3)c(NC(=O)c3ccccc3F)cc21 | . | . | . | . | / | .
O=C(O)c1cc(N2CCCC2)ccn1 | . | / | 3.16µM | . | . | /
O=C(NNS(=O)(=O)c1ccccc1)c1cccnc1 | . | . | .[11.4 µM] | . | . | .
CC(C)[C@H]1CN=C2N(C[C@H](C)NC(=O)CCC3CCCCC3)[C@H](Cc3ccc(O)cc3)CN21 | . | . | 79µM | . | 13µM | ?
S=c1[nH]nc(-c2ccc(Cl)cc2)n1CCCN1CCOCC1 | . | . | 10µM | . | . | 39.8µM
Cc1cc(C)n2cc(CSc3ccc(Br)cc3)nc2n1 | . | ? | . | . | . | .
CC(=O)c1ccccc1NS(=O)(=O)c1cccc2nsnc12 | ? | 50µM | ? | . | . | 50µM
COc1cccc(/C=N/Nc2ccc([N+](=O)[O-])cn2)c1O | . | 40µM | ? | . | . | .
COc1ccc(C(=O)N2CCC[C@@]3(CCN(c4ccncc4)C3)C2)cc1 | / | / | / | . | / | .[12.7 µM]
COc1ccc(N2CCN(C(=O)[C@H](C)N3C(=O)C4CC=CCC4C3=O)CC2)cc1 (stereo partly drawn) | . | / | . | . | . | /
SMILES | HP1b binding inh | BAZ2B inh | JMJD2A Tudor | VDR inhibitor | PLK1 PBD block | G9a block
Cc1cc(C)n(C(=O)C(C)N2C(=O)c3ccccc3C2=O)n1 (stereo not drawn) | . | . | . | . | . | .
COc1ccc(/C=C/C(=O)Nc2ccc(-n3nncc3-c3ccccc3)cc2)cc1OC | . | . | . | . | . | 44.7µM
COC(=O)c1nc(NC(=O)c2ccccc2Cl)n[nH]1 | . | ? | . | . | ? | ?
CCOC(=O)CCCCN(Cc1ccccc1F)S(=O)(=O)c1ccc(F)c(C(=O)Nc2cc(Cl)cc(Cl)c2)c1 | . | . | . | . | / | .
COc1ccc(N2CCN(C(=O)C3CCCN(S(=O)(=O)c4ccc(C)cc4)C3)CC2)cc1 (stereo not drawn) | ? | 39.8µM | . | . | . | ?
CCOC(=O)C1CCN(Cc2ccc(O)c(OC)c2)CC1 | ? | ? | 3.2µM | . | . | 32µM
COC(=O)C1=C(C)N(CC(C)C)C(=O)/C1=C\c1cccs1 | 16µM | 50µM | 45µM | . | . | 40µM
O=C(CN1CCCCC1)Nc1ccc(N2CCCCCC2)cc1 | ? | 14.1µM | 50.1µM | . | . | 17.8µM
COc1ccccc1-n1cnnc1SCC(=O)NCc1cccs1 | . | . | . | . | . | .
O=c1c2c(-c3ccc(Cl)cc3)csc2ncn1/N=C/c1cccc([N+](=O)[O-])c1O | . | 50µM | 40µM | . | ? | 40µM
N#C/C(=C\c1ccc(-c2ccc(C(=O)O)cc2)o1)C(=O)NCC1CCCO1 (stereo not drawn) | . | ? | . | . | . | 10µM
CC1CCCN(C(=O)CSc2c3c(nc4cc(Cl)ccc24)CCCC3)C1 (stereo not drawn) | . | . | . | ? | / | .
COc1ccccc1-c1nc(N(C)C)c2ccccc2n1 | / | / | / | ? | / | .[0.501 µM]
COc1ccc(S(=O)(=O)N2CCN(Cc3nc4ccc(C)cc4o3)CC2)cc1Cl | . | . | . | . | / | .
O/C(=C\c1ccc2ccccc2n1)c1ccncc1 | . | . | . | . | . | .[2.33 µM]
Cc1cccc(C)c1OC(=O)CSc1nnc(-c2ccc3c(c2)OCO3)o1 | . | . | . | . | / | .
Oc1ccc(/C=N/n2cc(-c3ccccc3)[nH]c2=S)cc1 | . | / | 4µM | . | . | 2.5µM
CC(C)C[C@@H](CC(=O)N[C@@H](CCC(=O)O)CC(=O)O)NC(=O)[C@@H]1CCCC[C@H]1NC(=O)C[C@@H](NC(=O)C[C@H](Cc1ccccc1)NC(=O)[C@@H]1CNCC[C@H]1N)C(C)C | / | / | / | . | / | /
CN(CC(=O)NCCc1ccc(S(N)(=O)=O)cc1)CC(=O)Nc1cccc(F)c1 | . | . | . | . | . | .
COC(=O)C(c1cc(OC)c(O)c(OC)c1)(N1CCNC(C)C1)C(F)(F)F (stereo not drawn) | . | . | . | . | . | 10µM
[O-]/C(=C(\C(=S)NCc1ccccc1)[n+]1ccccc1)c1ccc(Cl)s1 | ? | ? | ? | . | . | 25.1µM
CCOc1ccc(S(=O)(=O)Nc2cccc(-c3ccc(N4CCC(C)CC4)nn3)c2)cc1 | . | . | . | . | / | 25µM
O=C(NCc1ccccn1)[C@@H]1CCCN1C(=O)[C@@H]1CCCN1C(=O)c1c(F)cccc1F | / | / | / | / | . | /
CCNC(=O)c1ccccc1-c1nc(-c2ccccc2Cl)no1 | . | . | .[11.4 µM] | . | 11.9µM | .
CN(Cc1ccccc1)C(=O)c1[nH]cnc1C(=O)Nc1nccs1 | . | 25.1µM | 56.2µM | ? | ? | .[0.501 µM]
COc1ccc(N2CCN(S(=O)(=O)c3ccc4c(c3)CCCC4)CC2)c([N+](=O)[O-])c1 | ? | ? | ? | . | . | 18µM
Cc1ccccc1NC(=O)CCNC(=O)Cn1ccc2ccccc2c1=O | . | . | . | . | / | .
O=C(N=C1SCC(=O)N1c1ccccc1Cl)c1ccccc1 | . | . | . | . | . | .
CCOC(=O)C(CS)NCCN[C@@H](CS)C(=O)OCC (stereo partly drawn) | / | / | / | 28µM | / | ?
